A short description of assay [1]: Tanguay_ZF_120hpf_SWIM_legacy: (Legacy) Oregon State University Tanguay Lab 120 Hour Post-fertilization zebrafish Assay for Swim Bladder Malformation (AID 2283654).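 Also: swim bladder malformation in each larva scored yes or no under brightfield.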 The method, boiled down:
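Dechorionated wild-type Tropical 5D zebrafish embryos, one per well from 6 hpf, were statically exposed at 28C until 120 hpf in 0.64% DMSO. Swim bladder malformation scored as present/absent by brightfield microscopy; not scored in dead larvae.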

Assay [2] can be described thus: Tanguay_ZF_120hpf_TRUN_legacy: (Legacy) Oregon State University Tanguay Lab 120 Hour Post-fertilization zebrafish Assay for Truncated Body (AID 2283655). The method, boiled down:
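Dechorionated Tropical 5D wild-type embryos placed singly from 6 hpf and statically exposed to 120 hpf at 28C, final DMSO 0.64%. Truncated body scored as present/absent by brightfield; not scored in dead embryos.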

Assay [3] in a line: Tanguay_ZF_120hpf_ActivityScore_legacy: (Legacy) Oregon State University Tanguay Lab 120 Hour Post-fertilization zebrafish Assay Score for Activity (AID 2283742). Put shortly:
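Dechorionated Tropical 5D embryos, one per well from 6 hpf, statically exposed to 120 hpf at 28 °C in 0.64% DMSO. Mortality and malformations scored binary by brightfield microscopy; activity score combines 18 endpoints, fitted positively versus DMSO.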

Assay [4] can be described thus: Tanguay_ZF_120hpf_NC_legacy: (Legacy) Oregon State University Tanguay Lab 120 Hour Post-fertilization zebrafish Assay for Notochord and Tail Malformation (AID 2283656). The method, boiled down: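 Dechorionated 5D zebrafish, 1/well from 6 hpf; static exposure to 120 hpf, 28C, sealed, dark; final DMSO 0.64% v/v. NC scored binary (present/absent); dead embryos not scored. Fit vs DMSO baseline, gain direction.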

Assay [5] in a line: CCTE_Simmons_CellTiterGLO_HEK293T: Viability Assessment in CCTE's Assays for Thyroperoxidase (TPO) Inhibition, Simmons Lab (AID 2283665). Put shortly:
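Cytotoxicity counter-screen: human HEK293T cells in low-serum (1% FBS) medium receive test chemical, 5 nM to 87.5 uM final, for 24 h; ATP is quantified by luciferase luminescence.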
For orientation: Cellular ATP, detected with luciferase, serves as a proxy for viable cell number.

The nature of assay [6]: Tanguay_ZF_120hpf_TR_legacy: (Legacy) Oregon State University Tanguay Lab 120 Hour Post-fertilization zebrafish Assay for Touch Response (AID 2283667). Put shortly:
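Tropical 5D wild-type zebrafish embryos statically exposed to 120 hpf at 28°C, sealed and dark-covered, 0.64% DMSO final; touch response scored as present/absent by brightfield microscopy at 120 hpf. Trimethyltin chloride 5 uM positive control; dead embryos not scored.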

A short description of assay [7]: CCTE_Padilla_ZF_144hpf_TERATOSCORE: (Legacy) CCTE's 144 Hour Post-fertilization zebrafish Assay Teratoscore, Padilla Lab (AID 2283679; active = hit-call score of the fitted dose curve at least 0.9, where 1 is the maximum; inactive = score below 0.9;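 as to AC50: zebrafish embryos with chorions exposed by immersion from 6-8 hpf to 5 dpf with daily renewal; teratogenicity score from eye scoring of death hatching and malformations at 144 hpf; higher score means more developmental defects relative to DMSO baseline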). The method, boiled down: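 Larvae scored by eye at 144 hpf for death, hatching and malformations after a day in clean Hanks'. Before that, daily-renewed exposure at 80 uM (0.4% DMSO, 26C) from roughly 6-8 hpf through 5 dpf, 4 embryos per chemical.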

The nature of assay [8]: STM_H9_OrnithineISnorm_perc: Stemina devTOX quickPredict H9 human embryonic stem cell (hESC)-based Assay for Ornithine (ORN) Metabolite Biomarker, Normalized (AID 2283712; active = hit-call score of the fitted dose curve at least 0.9, where 1 is the maximum; inactive = score below 0.9;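 also: ornithine released into spent medium during last day measured by mass spectrometry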). The method, boiled down:
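Cells: undifferentiated H9 hESC. Dosing: 72 h, media replaced every 24 h. Sample: final 24-h conditioned media, 40% acetonitrile. Read: UPLC-HRMS ornithine area vs 13C standard, % DMSO control.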

Assay [9] can be described thus: STM_H9_CystineISnorm_perc: Stemina devTOX quickPredict H9 human embryonic stem cell (hESC)-based Assay for Cystine (CYSS) Metabolite Biomarker, Normalized (AID 2283713; active = hit-call score of the fitted dose curve at least 0.9, where 1 is the maximum; inactive = score below 0.9). Put shortly: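 Secreted cystine was measured by UPLC-HRMS in H9 hESC medium after 72h compound exposure with 24-hourly replenishment. Values are standard-normalized areas relative to 0.1% DMSO.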

Assay [10] can be described thus: STM_H9_OrnCyssISnorm_ratio: Stemina devTOX quickPredict H9 human embryonic stem cell (hESC)-based Assay for Ornithine (ORN):Cystine (CYSS) Ratio (AID 2283714). The method, boiled down: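 Undifferentiated H9 hESCs exposed 72 h, media and compound replaced every 24 h; final 24-h conditioned media deproteinized and analysed by UPLC-HRMS against C13 spike-ins. Value is the internal-standard-normalized ORN/CYSS ratio versus 0.1% DMSO.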

Assay [11] in a line: CEETOX_H295R_MTT_cell_viability: Viability Assessment in the CeeTox HT-H295R MTT Assay (AID 2283718; active = hit-call score of the fitted dose curve at least 0.9, where 1 is the maximum; inactive = score below 0.9;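 as to AC50: curve fitted both ways so AC50 may mark viability loss or gain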). Put shortly:
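Human H295R adrenal cells, prestimulated 48 h with 10 uM forskolin, were exposed 48 h to chemicals in 0.1% DMSO. Viability was measured in the same wells by MTT (0.5 mg/ml, 4 h, 37 C), absorbance 570/650 nm, as percent of controls.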

A short description of assay [12]: ArunA_CellTiter_hNC: Viability Assessment in the ArunA Biomedical's Oris Neural Crest (hNC) Cell Migration Assay (AID 2283752). The method, boiled down:
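Viability of embryonic neural crest stem cells from the H9 line is scored 72 h after dosing, with DMSO as negative control and baseline. A drop in CellTiter Aqueous One signal indicates cytotoxicity.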

Assay [13] is described as follows: ArunA_CellTiter_hNP: Viability Assessment in the ArunA Biomedical's Oris Neural Crest (hNC) Cell Migration Assay (AID 2283753). The method, boiled down:
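H9-derived hNP1 neuroprogenitors, 60,000/well on Matrigel, cultured 16 h, then 72 h chemical exposure in test medium. Cell titer via CellTiter Aqueous One; positive-direction fit vs DMSO.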

A short description of assay [14]: ArunA_Migration_hNC: ArunA Biomedical's Oris Neural Crest (hNC) Cell Migration Assay (AID 2283755). Put shortly:
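Human H9-derived neural crest stem cells, 60,000/well on Matrigel, 16 h at 37C, then 72 h chemical exposure after seeding-stopper removal. Migration into detection zone read as calcein-AM fluorescence (ex494/em517), relative to DMSO.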

A short description of assay [15]: ArunA_NOG_NucleusCount: ArunA Biomedical's Neurite Outgrowth (NOG) Assay for Nucleus Count (AID 2283756). The method, boiled down:
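Human H9-derived differentiated neurons were exposed for 48 h right after seeding. Hoechst-stained nuclei gated by size and intensity were counted by automated high-content imaging as viable neurons. Loss of signal vs DMSO.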

Read-out in assay [16]: solute carrier (SLC10A1), SLC10A1 (gene 6554)
Put plainly: LTEA_HepaRG_SLC10A1: Life Technologies and Expression Analysis (LTEA) Assay for solute carrier (SLC10A1) using HepaRG (AID 2283657; active = hit-call score of the fitted dose curve at least 0.9, where 1 is the maximum; inactive = score below 0.9). The settings on record: mRNA level, 48 h; actives raise or lower the signal. The method, boiled down: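 HepaRG cells (single lot) exposed 48 h in serum-free induction medium, 8-point half-log series from 100 uM top in 0.5% DMSO, duplicate. SLC10A1 mRNA by qRT-PCR normalised to ACTB, GAPDH, POLR2A; bidirectional fit versus DMSO.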

Read-out in assay [17]: matrix metalloproteinase-1 (MMP1), MMP1 (gene 4312)
Nature of the assay: LTEA_HepaRG_MMP1: Life Technologies and Expression Analysis (LTEA) Assay for matrix metalloproteinase-1 (MMP1) using HepaRG (AID 2283658; active = hit-call score of the fitted dose curve at least 0.9, where 1 is the maximum; inactive = score below 0.9). The following applies: mRNA level, 48 h; actives raise or lower the signal. The method, boiled down:
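Differentiated human HepaRG cells, 48 h post-plating in serum-free induction medium, were exposed 48 h to eight half-log concentrations topping at 100 uM in 0.5% DMSO, duplicate. MMP1 mRNA measured by Fluidigm TaqMan qRT-PCR, normalized to ACTB, GAPDH, POLR2A; bidirectional fits versus DMSO.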

Read-out in assay [18]: Cytochrome P450 (CYP24A1_1), CYP24A1 (gene 1591)
Put plainly: LTEA_HepaRG_CYP24A1_1: Life Technologies and Expression Analysis (LTEA) Assay for Cytochrome P450 (CYP24A1_1) using HepaRG (AID 2283671; active = hit-call score of the fitted dose curve at least 0.9, where 1 is the maximum; inactive = score below 0.9). The settings on record: mRNA level, 48 h; actives raise or lower the signal. Put shortly:
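Differentiated human HepaRG cells in serum-free induction medium, exposed 48 h in duplicate to eight half-log concentrations from 100 uM top, 0.5% DMSO. Transcript measured by TaqMan qRT-PCR, normalised to ACTB, GAPDH, POLR2A; bidirectional fitting versus DMSO.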

The structures appear in SMILES notation. Inconclusive results are not listed. Calls of active or inactive are those of the source. The calls were made as follows, unless noted: active = hit-call score of the fitted dose curve at least 0.9, where 1 is the maximum; inconclusive = response in the unintended direction; inactive = score below 0.9.

By AC50 is commonly meant the concentration at which the activity in the assay is half-maximal.

On to `CCCCCCOCCO`, for which the call in assay [1], in [2] and in assay [3] was inactive.
For the molecule `Nc1ccccc1N`, the AC50 is 10.9 µM (active) in [2]; 77 µM (active) in assay [6]; 89.9 µM (active) in assay [7]; 7.65 µM (active) in assay [8]; 8.66 µM (active) in [10]. In addition, the molecule was classed as inactive in assay [4], in assay [5], in assay [9] and in assay [11].
As to `CCCCCCCCCCCCCO`, the result in [2], in assay [4], in assay [6] and in [3] was inactive.
As for `CCCCCCCCCCO`, the outcome in [2], in assay [4], in assay [6], in assay [7] and in assay [3] was inactive.
Regarding `OC[C@@H](O)[C@@H](O)[C@H](O)[C@H](O)CO`, the molecule was called inactive in assay [1], in assay [4], in assay [6], in assay [8], in [9] and in [10]. Further, the molecule was called inactive in assay [3], in [12] and in assay [14]. Besides, the AC50 in assay [13] is 80.6 µM (active); in assay [15], 50 µM (active).
With `COc1ccc(S(=O)(=O)N2C(=O)[C@@](c3ccccc3OC)(N3C[C@H](O)C[C@H]3C(=O)N(C)C)c3cc(Cl)ccc32)c(OC)c1`, the call in assay [2], in [4], in assay [6], in [9], in [10] and in assay [3] was inactive. Besides, the AC50 was 5.99 µM (active) in assay [8] and 3.43 µM (active) in assay [11].
With `NCCO`, the result in assay [2], in assay [4] and in [6] was inactive.
In the case of `Cc1cccc([N+](=O)[O-])c1C`, the molecule was classed as inactive in assay [2], in assay [4] and in assay [6].
As to `CC(=O)OCCOCCOCCOC(C)=O`, the call in assay [1], in [2] and in assay [6] was inactive.
With `O=[N+]([O-])C(CO)(CO)CO`, the outcome in assay [1], in assay [4], in [6] and in assay [3] was inactive.
Consider `Cc1ccc(Cl)cc1`, for which the outcome in assay [1], in assay [4], in [16], in [17], in [6] and in [18] was inactive.
In the case of `FC(F)(F)C(F)(F)C(F)(F)C(F)(F)C(F)(F)C(F)(F)CCI`, the molecule was called inactive in assay [1], in assay [2], in assay [6] and in assay [3]. Besides, the AC50 in assay [7] was 31.3 µM (active).
On to `Cc1ccc(C(C)C)c(O)c1`, for which the call in assay [2], in assay [4], in assay [6] and in assay [3] was inactive.
As for `Clc1cc(Cl)c(Cl)cc1Cl`, the molecule was classed as inactive in [1], in assay [2] and in assay [6].

The values are drawn from PubChem BioAssay (EPA / NIEHS).
